Source: PubChem BioAssay (NCATS)
Inconclusive results are not listed. Entries that show only a call come without a potency. Calls of active or inactive are those of the source. Calls come from the whole dose curve; as a rule, active = well fitted cell-killing curve with a large enough effect; inconclusive = small, poorly fitted or top-dose-only effect; inactive = flat fitted curve, though single readings scatter.

Experiment: qHTS of pediatric cancer cell lines to identify multiple opportunities for drug repurposing: Primary screen for DAOY cells (AID 1347090); note: nearly all actives have a fitted effect of over 55% in size
Conditions: DAOY medulloblastoma viability, CellTiter-Glo luminescence, 48 h; series mostly up to 46 µM
How it was run: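 Cell viability, CellTiter-Glo luminescence; 500-1,000 cells/well, 8- or 11-point titration, 48 h compound exposure at 37 degrees C, 5% CO2. Controls: DMSO neutral, bortezomib 2.3 µM final as positive.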
Potency is the fitted concentration of half-maximal effect.

Structure (SMILES)	Potency
CC(=O)OC1C(C)OC(Oc2c(-c3ccc(O)cc3)oc3cc(O)cc(O)c3c2=O)C(O)C1OC(C)=O (stereo not given)	inactive
Cc1c[nH]c(C=C2C(=O)Nc3ccccc32)c1CCC(=O)O	inactive
CC1(C)CCC[C@@]2(C)[C@@H]1CC[C@@]1(C)OC(=O)C[C@H]21	inactive
COc1ccc2cccc(CCNC(C)=O)c2c1	inactive
O=C(O)c1ccc(-c2c[nH]c3ncc(-c4ccccc4)cc23)cc1C1CCCC1	inactive
O=C(OCC#CCSc1nnc(-c2cccc3ccccc23)o1)c1cc2ccccc2s1	inactive
CN(C)Cc1cccc(N=C(c2ccccc2)c2c(O)[nH]c3cc(C(=O)N(C)C)ccc23)c1	2.96 µM (active)
O=C1c2ccccc2-[n+]2ccc3c([nH]c4ccccc43)c21	2.96 µM (active)
Cc1ccc(C(=O)Nc2cccc(C(F)(F)F)c2)cc1Nc1nc(-c2cccnc2)nc2c1cnn2C	14.8 µM (active)
Cc1ccccc1C(C(=O)NC1CCCCC1)N(C(=O)Cn1ccnc1C)c1cccc(F)c1 (stereo not given)	inactive
COc1ccc(-n2c(C)c([N+](=O)[O-])c3ccc(O)cc32)cc1	inactive
CO[C@H]1C=CO[C@@]2(C)Oc3c(C)c(O)c4c(O)c(c5c(c4c3C2=O)NC2(CCN(CC(C)C)CC2)N=5)=NC(=O)C(C)=CC=C[C@H](C)[C@H](O)[C@@H](C)[C@@H](O)[C@@H](C)[C@H](OC(C)=O)[C@H]1C	inactive
CCOC(=O)O[C@]1(C(=O)OCCl)CC[C@@H]2[C@H]3CCC4=CC(=O)C=C[C@]4(C)[C@@H]3[C@@H](O)C[C@@]21C	inactive
O=C(O)[C@H]1O[C@H](Oc2cc3oc(-c4ccccc4)cc(=O)c3c(O)c2O)[C@H](O)[C@@H](O)[C@H]1O	inactive
NC1CCC(Nc2nc(Nc3ccc(C(=O)N4CCCCC4)cc3)c3ncn(-c4cccc(F)c4)c3n2)CC1 (stereo not given)	inactive
O=C1NC(=O)C(=Cc2ccc3c(c2)OC(F)(F)O3)S1	23.5 µM (active)
CC#CCn1c(N2CCC[C@@H](N)C2)nc2c1c(=O)n(Cc1nc(C)c3ccccc3n1)c(=O)n2C	inactive
COc1ccc(-c2coc3cc(O)cc(O)c3c2=O)cc1	inactive
O=C(O)c1cc(O)c2c(c1)C(=O)c1cccc(O)c1C2=O	inactive
C=C1C(=O)[C@@]23C(CC[C@@H]1[C@H]2O)[C@@]12CO[C@]3(O)[C@@H](O)[C@@H]1C(C)(C)CC[C@@H]2O (stereo not given in full)	2.35 µM (active)
